What all share (assay): DAPPL (digital affinity profiling via proximity ligation, sequencing); 10 mM Tris-HCl pH 7.5, 50 mM NaCl, 1 mM DTT, 4% glycerol, room temperature, 30 min; GST-TFs on glutathione beads, 16-mer random dsDNA library, 0.1% formaldehyde crosslink after washing; high values mean tight binding
Settings in all cases: protein: recombinant; tags: N-terminal GST; dsDNA, one strand shown

The target in one assay is T1, ERF (Homo sapiens, UniProt P50548 1-548).
T1 sequence: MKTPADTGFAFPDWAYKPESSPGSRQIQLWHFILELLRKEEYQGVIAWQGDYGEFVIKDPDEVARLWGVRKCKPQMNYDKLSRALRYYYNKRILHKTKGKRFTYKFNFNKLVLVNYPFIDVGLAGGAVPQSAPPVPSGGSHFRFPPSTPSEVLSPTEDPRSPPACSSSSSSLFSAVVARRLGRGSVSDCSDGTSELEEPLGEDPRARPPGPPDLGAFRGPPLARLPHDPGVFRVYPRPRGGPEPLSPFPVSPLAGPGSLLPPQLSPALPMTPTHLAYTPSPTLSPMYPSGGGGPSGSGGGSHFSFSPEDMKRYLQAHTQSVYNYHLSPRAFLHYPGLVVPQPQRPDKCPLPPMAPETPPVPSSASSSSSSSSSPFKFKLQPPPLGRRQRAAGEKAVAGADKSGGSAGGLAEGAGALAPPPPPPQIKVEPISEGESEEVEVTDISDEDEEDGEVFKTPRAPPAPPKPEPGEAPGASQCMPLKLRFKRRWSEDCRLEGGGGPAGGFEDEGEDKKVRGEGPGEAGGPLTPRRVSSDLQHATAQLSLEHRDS
In outline: (§1)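 Beads coated with glutathione captured GST-fused human transcription factors that had been expressed in yeast, and the factors were then given DNA barcodes and pooled with a tag-only sample. The pools were incubated with 200 nmole of a random double-stranded 16-mer DNA library in Tris/NaCl/DTT/glycerol buffer for 30 min at room temperature, washed, crosslinked with 0.1% formaldehyde and proximity-ligated with BsaI/T4 ligase at 37 °C for 1 h. PCR amplification and Illumina NextSeq500 sequencing came last. Binding signal is each hexamer's read frequency for a factor divided by its frequency for the tag-only sample.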

Another assay addresses T2, ETV3L (Homo sapiens, UniProt Q6ZN32 1-361).
T2 sequence: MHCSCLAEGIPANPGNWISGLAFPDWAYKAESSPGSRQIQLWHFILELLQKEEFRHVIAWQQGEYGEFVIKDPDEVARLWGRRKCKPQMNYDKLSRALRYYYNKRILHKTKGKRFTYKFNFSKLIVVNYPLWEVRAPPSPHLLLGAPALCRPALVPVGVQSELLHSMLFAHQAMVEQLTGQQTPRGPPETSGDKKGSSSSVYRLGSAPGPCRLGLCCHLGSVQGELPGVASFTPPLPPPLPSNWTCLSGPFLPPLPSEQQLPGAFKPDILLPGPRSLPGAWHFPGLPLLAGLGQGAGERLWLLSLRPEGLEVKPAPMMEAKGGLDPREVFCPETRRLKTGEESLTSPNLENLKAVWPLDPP
The method, boiled down: as §1

The target of a further assay is T3, ETS2 (Homo sapiens, UniProt P15036 1-469).
T3 sequence: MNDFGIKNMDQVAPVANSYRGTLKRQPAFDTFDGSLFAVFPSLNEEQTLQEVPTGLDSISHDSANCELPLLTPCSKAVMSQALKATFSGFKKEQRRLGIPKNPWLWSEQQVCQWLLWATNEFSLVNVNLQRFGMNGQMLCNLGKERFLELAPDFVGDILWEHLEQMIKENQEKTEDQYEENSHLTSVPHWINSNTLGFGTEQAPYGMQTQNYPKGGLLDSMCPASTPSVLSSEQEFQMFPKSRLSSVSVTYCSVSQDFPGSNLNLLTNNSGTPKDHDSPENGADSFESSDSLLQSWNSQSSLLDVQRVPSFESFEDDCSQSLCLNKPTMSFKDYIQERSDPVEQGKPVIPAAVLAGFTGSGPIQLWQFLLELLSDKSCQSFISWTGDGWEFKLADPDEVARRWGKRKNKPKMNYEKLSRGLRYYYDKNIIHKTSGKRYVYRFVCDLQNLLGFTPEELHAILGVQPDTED
The method, boiled down: as §1

The next assay addresses T4, SPDEF (Homo sapiens, UniProt O95238 1-335).
T4 sequence: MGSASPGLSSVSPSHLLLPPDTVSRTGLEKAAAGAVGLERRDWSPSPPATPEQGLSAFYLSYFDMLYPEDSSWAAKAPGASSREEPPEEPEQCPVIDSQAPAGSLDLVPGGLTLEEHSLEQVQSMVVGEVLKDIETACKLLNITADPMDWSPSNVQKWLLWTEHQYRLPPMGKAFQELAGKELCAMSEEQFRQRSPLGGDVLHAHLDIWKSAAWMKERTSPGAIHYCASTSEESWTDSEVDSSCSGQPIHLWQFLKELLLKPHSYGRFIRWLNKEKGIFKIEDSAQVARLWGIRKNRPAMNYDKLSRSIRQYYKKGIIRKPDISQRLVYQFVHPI
In outline:
as §1

Another assay has as its target T5, ETV7 (Homo sapiens, UniProt Q9Y603 1-341).
T5 sequence: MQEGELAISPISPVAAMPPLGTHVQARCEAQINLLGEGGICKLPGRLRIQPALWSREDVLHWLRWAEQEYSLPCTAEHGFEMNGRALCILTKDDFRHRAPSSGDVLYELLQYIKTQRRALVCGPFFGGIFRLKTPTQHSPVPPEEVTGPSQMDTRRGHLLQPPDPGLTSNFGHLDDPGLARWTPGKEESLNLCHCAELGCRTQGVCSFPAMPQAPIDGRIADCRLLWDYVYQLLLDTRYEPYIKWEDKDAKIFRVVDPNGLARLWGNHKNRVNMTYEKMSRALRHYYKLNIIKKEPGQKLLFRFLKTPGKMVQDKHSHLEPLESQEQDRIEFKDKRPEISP
The method, boiled down: as §1

For a further assay, the target named is T6, ELF5 (Homo sapiens, UniProt Q9UKW6-2 1-255).
T6 sequence: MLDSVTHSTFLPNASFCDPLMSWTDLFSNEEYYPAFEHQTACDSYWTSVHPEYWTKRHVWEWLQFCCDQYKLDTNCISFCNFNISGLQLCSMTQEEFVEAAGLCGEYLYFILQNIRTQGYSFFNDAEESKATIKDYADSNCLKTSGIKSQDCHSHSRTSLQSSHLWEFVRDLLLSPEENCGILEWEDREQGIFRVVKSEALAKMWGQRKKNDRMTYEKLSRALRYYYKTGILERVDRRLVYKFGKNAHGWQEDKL
The method, boiled down: as §1

For the next assay, the target named is T7, ETV3 (Homo sapiens, UniProt P41162-2 1-143).
T7 sequence: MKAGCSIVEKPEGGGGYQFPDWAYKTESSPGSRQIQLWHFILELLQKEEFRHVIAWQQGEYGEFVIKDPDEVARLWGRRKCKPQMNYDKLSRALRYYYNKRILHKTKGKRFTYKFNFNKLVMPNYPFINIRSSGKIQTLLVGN
In outline: as §1

The next assay deals with ETV6 (Homo sapiens, UniProt P41212 1-452). In outline:
as §1

Sequence of ETV6 (P41212 whole entry): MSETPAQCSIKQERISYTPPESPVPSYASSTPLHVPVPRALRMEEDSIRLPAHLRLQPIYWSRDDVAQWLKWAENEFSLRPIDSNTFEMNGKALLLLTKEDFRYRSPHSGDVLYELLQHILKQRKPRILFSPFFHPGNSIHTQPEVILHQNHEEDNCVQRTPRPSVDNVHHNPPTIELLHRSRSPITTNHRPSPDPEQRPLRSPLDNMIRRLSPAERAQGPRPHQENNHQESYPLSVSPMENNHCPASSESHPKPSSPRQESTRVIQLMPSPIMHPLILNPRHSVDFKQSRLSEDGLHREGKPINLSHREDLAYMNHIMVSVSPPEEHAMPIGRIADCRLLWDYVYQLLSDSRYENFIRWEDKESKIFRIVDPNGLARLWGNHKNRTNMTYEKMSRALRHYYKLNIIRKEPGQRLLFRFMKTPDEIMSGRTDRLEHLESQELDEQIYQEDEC

As for ATCACT, the binding signal was 1.16 fold enrichment (6-mer frequency, TF over GST control) in the assay with ERF; 1.16 fold enrichment (6-mer frequency, TF over GST control) in the assay with ETV3L; 1.22 fold enrichment (6-mer frequency, TF over GST control) with ETS2; 1.22 fold enrichment (6-mer frequency, TF over GST control) with SPDEF; 1.26 fold enrichment (6-mer frequency, TF over GST control) with ETV7; 1.27 fold enrichment (6-mer frequency, TF over GST control) with ELF5. The binding signal was 1.15 fold enrichment (6-mer frequency, TF over GST control) with ETV3 and 1.28 fold enrichment (6-mer frequency, TF over GST control) with ETV6.

Turning to GCGGAA, the binding signal in the assay with ERF was 1.19 fold enrichment (6-mer frequency, TF over GST control); with ETV3L, 1.29 fold enrichment (6-mer frequency, TF over GST control); with ETS2, 1.42 fold enrichment (6-mer frequency, TF over GST control); with SPDEF, 1.22 fold enrichment (6-mer frequency, TF over GST control); with ETV7, 1.26 fold enrichment (6-mer frequency, TF over GST control); with ELF5, 1.67 fold enrichment (6-mer frequency, TF over GST control). Besides, the binding signal was 1.55 fold enrichment (6-mer frequency, TF over GST control) with ETV3 and 1.58 fold enrichment (6-mer frequency, TF over GST control) with ETV6.

As for ATTTTC, the binding signal in the assay with ERF was 1.38 fold enrichment (6-mer frequency, TF over GST control); with ETV3L, 1.42 fold enrichment (6-mer frequency, TF over GST control); in the assay with ETS2, 1.43 fold enrichment (6-mer frequency, TF over GST control); with SPDEF, 1.34 fold enrichment (6-mer frequency, TF over GST control); in the assay with ETV7 it was 1.39 fold enrichment (6-mer frequency, TF over GST control); with ELF5 it was 1.61 fold enrichment (6-mer frequency, TF over GST control). The binding signal is 1.42 fold enrichment (6-mer frequency, TF over GST control) with ETV3 and 1.43 fold enrichment (6-mer frequency, TF over GST control) in the assay with ETV6.

As for ATACGT, the binding signal in the assay with ERF is 1.11 fold enrichment (6-mer frequency, TF over GST control); with ETV3L, 1.18 fold enrichment (6-mer frequency, TF over GST control); with ETS2 it was 1.19 fold enrichment (6-mer frequency, TF over GST control); with SPDEF it was 1.23 fold enrichment (6-mer frequency, TF over GST control); with ETV7, 1.1 fold enrichment (6-mer frequency, TF over GST control); with ELF5, 1.14 fold enrichment (6-mer frequency, TF over GST control). Besides, the binding signal in the assay with ETV3 was 1.14 fold enrichment (6-mer frequency, TF over GST control); in the assay with ETV6, 1.14 fold enrichment (6-mer frequency, TF over GST control).

For the sequence ATCATG, the binding signal in the assay with ERF is 1.19 fold enrichment (6-mer frequency, TF over GST control); in the assay with ETV3L it was 1.08 fold enrichment (6-mer frequency, TF over GST control); in the assay with ETS2, 1.14 fold enrichment (6-mer frequency, TF over GST control); in the assay with SPDEF, 1.07 fold enrichment (6-mer frequency, TF over GST control); with ETV7, 1.13 fold enrichment (6-mer frequency, TF over GST control); with ELF5, 1.11 fold enrichment (6-mer frequency, TF over GST control). Moreover, the binding signal with ETV3 is 1.19 fold enrichment (6-mer frequency, TF over GST control); in the assay with ETV6, 1.08 fold enrichment (6-mer frequency, TF over GST control).

As to CCACGC, the binding signal with ERF was 1.12 fold enrichment (6-mer frequency, TF over GST control); in the assay with ETV3L it was 1.17 fold enrichment (6-mer frequency, TF over GST control); with ETS2 it was 1.24 fold enrichment (6-mer frequency, TF over GST control); with SPDEF it was 1.17 fold enrichment (6-mer frequency, TF over GST control); in the assay with ETV7 it was 1.15 fold enrichment (6-mer frequency, TF over GST control); with ELF5, 1.11 fold enrichment (6-mer frequency, TF over GST control). For the same sequence, the binding signal in the assay with ETV3 was 1.16 fold enrichment (6-mer frequency, TF over GST control); with ETV6, 1.15 fold enrichment (6-mer frequency, TF over GST control).

Take TGACAA: the binding signal with ERF is 1.23 fold enrichment (6-mer frequency, TF over GST control); in the assay with ETV3L, 1.34 fold enrichment (6-mer frequency, TF over GST control); in the assay with ETS2 it was 1.27 fold enrichment (6-mer frequency, TF over GST control); with SPDEF, 1.21 fold enrichment (6-mer frequency, TF over GST control); with ETV7 it was 1.31 fold enrichment (6-mer frequency, TF over GST control); with ELF5, 1.23 fold enrichment (6-mer frequency, TF over GST control). Further, the binding signal with ETV3 is 1.26 fold enrichment (6-mer frequency, TF over GST control); with ETV6 it was 1.23 fold enrichment (6-mer frequency, TF over GST control).

(Values after publication PMC7862700, “An all-to-all approach to the identification of sequence-specific readers for epigenetic DNA modifications on cytosine”.)
